Shown is part of a subset that was picked to be rich in hits.
BL2 CD40 inh: CD40 pathway inhibition in BL2 cells | BL2 NF-kB luciferase reporter, CD40L-induced, 4 h | inhibition, % at 10 µM | 83,000 compounds, 0.94% hits;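 active = mean inhibition of at least 50% with a set share of replicates also reaching that level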
Numbers stand for hits; [ ] = dose if it differs, or a comment.

For O=C(C[C@H]1C[C@@H]2c3cc(NC(=O)NC4CCCCC4)ccc3O[C@@H]2[C@H](CO)O1)NC1CCCC1 the results were BL2 CD40 inh inactive.
CCOC(=O)C1CCCN(CCC(C)c2ccccc2)C1 (stereo unspecified) was read as BL2 CD40 inh inactive.
For CS(=O)c1ccccc1O (stereo unspecified) the results were BL2 CD40 inh inactive.
Screening c1ccc2c(c1)oc1c(Nc3ccc4c(c3)OCCO4)ncnc12 returned BL2 CD40 inh inactive.
Screening CN1C(=O)c2cc(NC(=O)C3CC3)ccc2OC[C@H]2O[C@H](CC(=O)NCC3CCCCC3)CC[C@H]21 returned BL2 CD40 inh inactive.
Screening CN(C)S(=O)(=O)c1ccc(NC(=O)Cn2ccsc2=N)cc1 returned BL2 CD40 inh inactive.
`COc1ccccc1S(=O)(=O)N[C@H]1CC[C@H](CCNC(=O)C2CCCC2)O[C@@H]1CO` gave BL2 CD40 inh inactive.
`CCCNC(=O)N1[C@H](CO)[C@H](c2ccccc2)[C@@H]1CNC(=O)c1ccc(F)cc1` gave BL2 CD40 inh inactive.
CCN(CC)CCCNS(=O)(=O)c1ccc(OC)cc1 was read as BL2 CD40 inh inactive.
`C[C@@H]1CN([C@H](C)CO)C(=O)c2c(c3ccccc3n2C)-c2ccccc2CO[C@@H]1CN(C)C(=O)Cc1ccccc1` gave BL2 CD40 inh inactive.
`CO[C@@H]1CN(C)C(=O)c2ccc(NC(=O)c3ccc(F)cc3)cc2OC[C@@H](C)N(C)C[C@H]1C` gave BL2 CD40 inh inactive.
CC1OC(CC(=O)O)CC2=C1C(=O)c1c(O)cccc1C2=O (stereo unspecified) was read as BL2 CD40 inh 104.
For O=c1[nH]c(C(F)(F)F)nc2ccccc12 the results were BL2 CD40 inh inactive.
`O=C(COC(=O)c1ccccc1[N+](=O)[O-])NC(=O)c1ccccc1` gave BL2 CD40 inh inactive.
Screening CCN1[C@H](C(=O)NCC(F)(F)F)[C@@H](CO)[C@@H]2Cn3c(ccc(-c4ccccc4)c3=O)[C@@H]21 returned BL2 CD40 inh inactive.
Screening O=C1C(=C(I)I)c2ccccc2-c2ccccc21 returned BL2 CD40 inh 106.0.
COc1ccc(C(=O)Nc2ccc3[nH]ccc3c2)cc1 was read as BL2 CD40 inh 74.6.
COc1ccc(C(=O)NC2c3ccccc3-c3ccccc32)cc1 was read as BL2 CD40 inh inactive.
Screening CCCOC(=O)c1ccc(O)c(OC)c1 returned BL2 CD40 inh inactive.
`O=C(COc1ccc2c(c1)OCO2)Nc1ccc(Cl)cn1` gave BL2 CD40 inh inactive.
For Cc1cc(C(=O)N2CCN(c3ncccn3)CC2)c(C)o1 the results were BL2 CD40 inh inactive.
Screening COc1cccc(CNC(=O)C[C@H]2CC[C@H]3[C@H](COc4ccc(NC(=O)c5cccs5)cc4C(=O)N3C)O2)c1 returned BL2 CD40 inh inactive.
Screening COc1ccc(C#Cc2ccc([C@@H]3[C@H](CO)N4C(=O)CN(C(=O)c5ccc(F)cc5)C[C@@H]34)cc2)cc1 returned BL2 CD40 inh inactive.
For Nc1ccc(S(N)(=O)=O)cc1N the results were BL2 CD40 inh inactive.
For O=C(c1ccc(Cl)c(Cl)c1)N1CCC(O)(CN2CCOCC2)CC1 the results were BL2 CD40 inh inactive.
C/C=C/c1ccc([C@@H]2[C@@H](C#N)N(c3ncc(CC)s3)[C@@H]2CO)cc1 was read as BL2 CD40 inh inactive.
CN1c2ccc(-c3cccc(C#N)c3)cc2[C@H]2[C@H](CCN2C(=O)C2CC2)[C@@H]1CO was read as BL2 CD40 inh inactive.
For COc1ccccc1NC(=O)N1C[C@@H]2[C@H](c3ccccc31)[C@H](CO)N2C(=O)c1ccccc1 the results were BL2 CD40 inh inactive.
Screening C=C(CN(C)C)C(=O)c1cc(C)ccc1C returned BL2 CD40 inh 91.
`COc1ccc(OCC(=O)OCC(=O)N2C(C)CCCC2C)cc1` (stereo unspecified) gave BL2 CD40 inh inactive.
Screening COc1ccc(-c2ccc3c(c2)[C@H]2[C@H](CCN2C(=O)C2CCOCC2)[C@@H](CO)N3C)cc1 returned BL2 CD40 inh inactive.
Fc1ccccc1/C=C1\CCCC2=C1Nc1nnnn1C2c1ccccc1F (stereo unspecified) was read as BL2 CD40 inh 75.
For OCCNCCCCOc1ccc(F)cc1 the results were BL2 CD40 inh inactive.
For CCN1/C(=C/c2sc(-c3ccccc3C)c[n+]2C)Sc2ccccc21 the results were BL2 CD40 inh 68.
Screening O=C1CCCn2cc(nn2)COC[C@H](Cc2ccccc2)N1 returned BL2 CD40 inh inactive.
`Cc1cc(C(=O)COC(=O)c2ccccc2O)c(C)n1Cc1cccs1` gave BL2 CD40 inh 108.
For CCOc1ncccc1C(=O)OCC(=O)Nc1ccc(Cl)cn1 the results were BL2 CD40 inh inactive.
`CC(C)c1cn(CC[C@H]2CC[C@@H](NC(=O)C3CCCCC3)[C@@H](CO)O2)nn1` gave BL2 CD40 inh inactive.
For C=C1C(=O)C23C(O)C1CCC2C12CCCC(C)(COC(C)=O)C1C(O)C3(O)OC2 (stereo unspecified) the results were BL2 CD40 inh 104.
`Cc1ccc2c(=O)c3ccccc3n(CCCN)c2c1C` gave BL2 CD40 inh 79[25 µM].
`CC(C)CC(=O)Nc1ncc([N+](=O)[O-])s1` gave BL2 CD40 inh inactive.
For COc1ccccc1N1C(=O)C2CC(C)=C(C)CC2C1=O (stereo unspecified) the results were BL2 CD40 inh inactive.
Screening O=C(c1ccccc1F)N1C[C@@H]2[C@H](c3ccccc31)[C@H](CO)N2C(=O)c1cccnc1 returned BL2 CD40 inh inactive.
COc1ccc(Cl)c2sc(N(CCN(C)C)C(=O)CCS(=O)(=O)c3ccc(C)cc3)nc12 was read as BL2 CD40 inh inactive.
For COc1ccc(-c2ccc(C3[C@H]4CNC[C@@H]3N4Cc3cc(F)ccc3F)cc2)cc1 (stereo partly specified) the results were BL2 CD40 inh inactive.
Screening C[C@@H]1CN(C)C(=O)Cc2cc(NS(C)(=O)=O)ccc2O[C@H]1CN(C)C returned BL2 CD40 inh inactive.
COc1ccc(-n2c(C)c3c(C)nnc(C)c3c2C)cc1OC was read as BL2 CD40 inh inactive.
Screening OCc1cc2ncnc(Nc3ccc(O)c(Br)c3)c2cc1CO returned BL2 CD40 inh inactive.
`O=C1C(=NO)CCc2ccccc21` gave BL2 CD40 inh 35.
